Reference: PubChem BioAssay AID1159580 (chemical genetic matrix, 2015)
The campaign covered roughly 5,500 compounds. About 2,000 (36%) were called active. About 18% were inconclusive and are not listed. Cut-off read from the data, not from the text of the source: active = normalized growth mostly below about 0.91 (no sharp cut-off); inconclusive = no clear call, values can overlap the other calls; inactive = mostly above about 0.92. This is one part of the list.

Assay: chemical genetic growth profiling, strain panel (AID 1159580);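 note: tested at 20 µM; growth read once vehicle control cultures reached saturation at 30 °C; 1 = growth at the plate median or of vehicle wells; lower values mean less growth of the strain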
Settings: growth OD

Measured: normalized growth

CC(=O)CC(c1ccccc1)c1c(O)c2ccccc2oc1=O (configuration not stated)
inactive: S. cerevisiae deletion strains, locus YJR075W, strain HOC1, hits give low values 0.981 | S. cerevisiae deletion strains, locus YKL009W, strain mrt4, hits give low values 1 | S. cerevisiae deletion strains, locus YKL068W, hits give low values 1 | S. cerevisiae deletion strains, locus YKL085W, strain MDH1 (second series), hits give low values 0.954 | S. cerevisiae deletion strains, locus YKL085W, strain MDH1, hits give low values 0.954 | S. cerevisiae deletion strains, locus YKL160W, strain elf1, hits give low values 1 | S. cerevisiae deletion strains, locus YKL190W, strain CNB1, hits give low values 1.01 | S. cerevisiae deletion strains, locus YKR001C, strain vps1, hits give low values 1.02 | S. cerevisiae deletion strains, locus YKR026C, strain gcn3, hits give low values 0.992 | S. cerevisiae deletion strains, locus YKR091W, strain srl3, hits give low values 0.995 | S. cerevisiae deletion strains, locus YLL001W, strain dnm1, hits give low values 0.993 | S. cerevisiae deletion strains, locus YLL026W, hits give low values 0.988 | S. cerevisiae deletion strains, locus YLL041C, strain sdh2, hits give low values 0.997 | S. cerevisiae deletion strains, locus YLR027C, strain aat2, hits give low values 1 | S. cerevisiae deletion strains, locus YLR039C, strain RIC1, hits give low values 0.986 | S. cerevisiae deletion strains, locus YLR058C, strain SHM2, hits give low values 1.01 | S. cerevisiae deletion strains, locus YLR102C, strain apc9, hits give low values 1.01 | S. cerevisiae deletion strains, locus YLR113W, strain HOG1, hits give low values 0.922 | S. cerevisiae deletion strains, locus YLR221C, strain rsa3, hits give low values 1.01 | S. cerevisiae deletion strains, locus YLR258W, strain gsy2, hits give low values 1 | S. cerevisiae deletion strains, locus YLR262C, strain YPT6 (second series), hits give low values 0.881 | S. cerevisiae deletion strains, locus YLR262C, strain YPT6, hits give low values 0.99 | S. cerevisiae deletion strains, locus YLR268W, strain sec22, hits give low values 1.03 | S. cerevisiae deletion strains, locus YLR320W, strain mms22, hits give low values 1.01 | S. cerevisiae deletion strains, locus YLR330W, strain CHS5, hits give low values 1 | S. cerevisiae deletion strains, locus YLR342W, strain FKS1 (second series), hits give low values 1.02 | S. cerevisiae deletion strains, locus YLR342W, strain FKS1, hits give low values 0.995 | S. cerevisiae deletion strains, locus YLR357W, strain rsc2, hits give low values 1.03 | S. cerevisiae deletion strains, locus YLR370C, strain arc18, hits give low values 0.993 | S. cerevisiae deletion strains, locus YLR371W, strain rom2, hits give low values 1.02 | S. cerevisiae deletion strains, locus YLR384C, strain iki3, hits give low values 0.986 | S. cerevisiae deletion strains, locus YLR418C, strain cdc73, hits give low values 1.06 | S. cerevisiae deletion strains, locus YML016C, strain PPZ1, hits give low values 1.01 | S. cerevisiae deletion strains, locus YML032C, strain rad52, hits give low values 1.03 | S. cerevisiae deletion strains, locus YML120C, strain ndi1, hits give low values 1 | S. cerevisiae deletion strains, locus YML124C, strain tub3, hits give low values 1.01 | S. cerevisiae deletion strains, locus YMR058W, strain fet3, hits give low values 1.01 | S. cerevisiae deletion strains, locus YMR078C, strain ctf18, hits give low values 1.02 | S. cerevisiae deletion strains, locus YMR125W, strain sto1, hits give low values 1.01 | S. cerevisiae deletion strains, locus YMR129W, hits give low values 1 | S. cerevisiae deletion strains, locus YMR205C, strain PFK2, hits give low values 1.01 | S. cerevisiae deletion strains, locus YMR223W, strain ubp8, hits give low values 1.01 | S. cerevisiae deletion strains, locus YMR231W, strain pep5, hits give low values 1 | S. cerevisiae deletion strains, locus YMR263W, strain SAP30, hits give low values 1.01 | S. cerevisiae deletion strains, locus YMR307W, strain GAS1, hits give low values 1.05 | S. cerevisiae deletion strains, locus YNL067W, strain RPL9B, hits give low values 1.01 | S. cerevisiae deletion strains, locus YNL071W, strain lat1, hits give low values 1 | S. cerevisiae deletion strains, locus YNL128W, strain TEP1, hits give low values 1.03 | S. cerevisiae deletion strains, locus YNL153C, strain GIM3, hits give low values 1 | S. cerevisiae deletion strains, locus YNL183C, strain NPR1, hits give low values 0.942 | S. cerevisiae deletion strains, locus YNL209W, strain ssb2, hits give low values 0.998 | S. cerevisiae deletion strains, locus YNL233W, strain BNI4, hits give low values 1.01 | S. cerevisiae deletion strains, locus YNL248C, strain rpa49, hits give low values 1.01 | S. cerevisiae deletion strains, locus YNL250W, strain rad50, hits give low values 1.05 | S. cerevisiae deletion strains, locus YNL271C, strain bni1, hits give low values 1.01 | S. cerevisiae deletion strains, locus YNL298W, strain CLA4, hits give low values 1.03 | S. cerevisiae deletion strains, locus YNL307C, strain MCK1, hits give low values 1.06 | S. cerevisiae deletion strains, locus YNL322C, strain KRE1 (second series), hits give low values 0.989 | S. cerevisiae deletion strains, locus YNL322C, strain KRE1, hits give low values 1.02 | S. cerevisiae deletion strains, locus YNR049C, strain mso1, hits give low values 0.995 | S. cerevisiae deletion strains, locus YNR052C, strain pop2, hits give low values 1.03 | S. cerevisiae deletion strains, locus YOL006C, strain TOP1, hits give low values 1 | S. cerevisiae deletion strains, locus YOL012C, strain htz1 1.19 | S. cerevisiae deletion strains, locus YOL147C, strain pex11, hits give low values 1.01 | S. cerevisiae deletion strains, locus YOR001W, strain rrp6, hits give low values 1.02 | S. cerevisiae deletion strains, locus YOR061W, strain CKA2, hits give low values 1.01 | S. cerevisiae deletion strains, locus YOR069W, strain VPS5, hits give low values 1 | S. cerevisiae deletion strains, locus YOR070C, strain gyp1, hits give low values 0.996 | S. cerevisiae deletion strains, locus YOR080W, strain dia2, hits give low values 1 | S. cerevisiae deletion strains, locus YOR083W, strain WHI5, hits give low values 1.01 | S. cerevisiae deletion strains, locus YOR106W, strain vam3, hits give low values 0.992 | S. cerevisiae deletion strains, locus YOR136W, strain idh2, hits give low values 1.03 | S. cerevisiae deletion strains, locus YOR144C, strain elg1, hits give low values 1.01 | S. cerevisiae deletion strains, locus YOR184W, strain ser1, hits give low values 1.04 | S. cerevisiae deletion strains, locus YOR231W, strain MKK1, hits give low values 0.983 | S. cerevisiae deletion strains, locus YOR265W, strain rbl2, hits give low values 0.984 | S. cerevisiae deletion strains, locus YOR270C, strain vph1, hits give low values 1.02 | S. cerevisiae deletion strains, locus YOR290C, strain snf2, hits give low values 1.01 | S. cerevisiae deletion strains, locus YOR316C, strain cot1, hits give low values 1.01 | S. cerevisiae deletion strains, locus YPL051W, strain arl3, hits give low values 0.994 | S. cerevisiae deletion strains, locus YPL055C, strain LGE1, hits give low values 1.05 | S. cerevisiae deletion strains, locus YPL078C, strain atp4, hits give low values 1.02 | S. cerevisiae deletion strains, locus YPL106C, strain sse1, hits give low values 1.02 | S. cerevisiae deletion strains, locus YPL240C, strain hsp82, hits give low values 1 | S. cerevisiae deletion strains, locus YPL241C, strain CIN2, hits give low values 1.01 | S. cerevisiae deletion strains, locus YPL256C, strain CLN2, hits give low values 0.955 | S. cerevisiae deletion strains, locus YPR119W, strain clb2, hits give low values 1.01 | S. cerevisiae deletion strains, locus YPR141C, strain kar3, hits give low values 1.01 | S. cerevisiae deletion strains, locus YPR163C, strain tif3, hits give low values 1.02 | S. cerevisiae deletion strains, locus YPR167C, strain met16, hits give low values 1.01 | S. cerevisiae deletion strains, strain wtn01, hits give low values 1 | S. cerevisiae strains, strain wild type, hits give low values 1.02
